The results in this text go back to publication PMC10954555.

Assay [1] has as its target Large ribosomal subunit protein uL1 (UniProt P62906). Description: cross-linking mass spectrometry; other.
The target in assay [2] is 60S ribosome subunit biogenesis protein NIP7 homolog (UniProt Q9Y221). Nature of the assay: cross-link between two proteins; cross-linking mass spectrometry; other.
In assay [3] the target is Heat shock cognate 71 kDa protein (UniProt P11142). Nature of the assay: other; cross-linking mass spectrometry; other.
Assay [4] has as its target Stress-70 protein, mitochondrial (UniProt P38646). Nature of the assay: cross-link between two proteins; cross-linking mass spectrometry; other.
The next assay has as its target THO complex subunit 2 (UniProt Q8NI27). Description: other; cross-linking mass spectrometry; other.
The target of assay [5] is THO complex subunit 1 (UniProt Q96FV9). Nature of the assay: cross-link between two proteins; cross-linking mass spectrometry; other.
The target of assay [6] is Transcription initiation factor TFIID subunit 5 (UniProt Q15542). Description: other; cross-linking mass spectrometry; other.
Assay [7] has as its target Transcription initiation factor TFIID subunit 9 (UniProt Q16594). Nature of the assay: other; cross-linking mass spectrometry; other.
Assay [8] deals with Transcription initiation factor TFIID subunit 9B (UniProt Q9HBM6). Nature of the assay: other; cross-linking mass spectrometry; other.
Assay [9] deals with Transcription initiation factor TFIID subunit 12 (UniProt Q16514). Description: cross-link between two proteins; cross-linking mass spectrometry; other.
The target of the next assay is ELAV-like protein 1 (UniProt Q15717). Nature of the assay: other; affinity purification or IP with mass spectrometry; other.
For assay [10], the target named is Heterogeneous nuclear ribonucleoprotein L (UniProt P14866). Nature of the assay: cross-link between two proteins; affinity purification or IP with mass spectrometry; cross-linking mass spectrometry; other.
In assay [11] the target is DNA topoisomerase 3-alpha (UniProt Q13472). Nature of the assay: cross-link between two proteins; cross-linking mass spectrometry; other.
The target in assay [12] is RecQ-mediated genome instability protein 1 (UniProt Q9H9A7). The description is as above.
In assay [13] the target is Heterogeneous nuclear ribonucleoprotein A0 (UniProt Q13151). The assay is described as above.
The target of assay [14] is Paired amphipathic helix protein Sin3a (UniProt Q96ST3). Described as above.
In a further assay the target is Pinin (UniProt Q9H307). The assay is described as above.
Assay [15] concerns the target Polyhomeotic-like protein 2 (UniProt Q8IXK0). The description is as above.
Assay [16] concerns the target Pre-mRNA-processing factor 19 (UniProt Q9UMS4). Described as above.
The target in assay [17] is SAGA-associated factor 29 (UniProt Q96ES7). The assay is described as above.
Assay [18] addresses Sin3 histone deacetylase corepressor complex component SDS3 (UniProt Q9H7L9). The description is as above.
The target in assay [19] is Splicing factor 3A subunit 1 (UniProt Q15459). The description is as above.
Assay [20] has as its target Transcription factor JunD (UniProt P17535). The assay is described as above.
Assay [21] addresses Transcription initiation factor TFIID subunit 3 (UniProt Q5VWG9). The assay is described as above.
The target of assay [22] is Transcription initiation factor TFIID subunit 9 (UniProt Q16594). The description is as above.
Assay [23] addresses Transcription initiation factor TFIID subunit 9B (UniProt Q9HBM6). The description is as above.
In assay [24] the target is Apoptotic chromatin condensation inducer in the nucleus (UniProt Q9UKV3). Nature of the assay: cross-linking mass spectrometry; other.
Assay [25] concerns the target Protein lin-54 homolog (UniProt Q6MZP7). Description: cross-linking mass spectrometry; other.
For the next assay, the target named is Protein lin-9 homolog (UniProt Q5TKA1). Description: cross-linking mass spectrometry; other.
Assay [26] concerns the target THO complex subunit 1 (UniProt Q96FV9). Nature of the assay: cross-linking mass spectrometry; other.
Assay [27] deals with ATP-dependent chromatin remodeler CHD4 (UniProt Q14839). Nature of the assay: other; cross-linking mass spectrometry; other.
For assay [28], the target named is Metastasis-associated protein MTA1 (UniProt Q13330). Nature of the assay: other; cross-linking mass spectrometry; other.
Assay [29] concerns the target Transcriptional repressor p66-alpha (UniProt Q86YP4). Description: other; cross-linking mass spectrometry; other.
The next assay concerns the target DNA topoisomerase 2-beta (UniProt Q02880). Description: other; cross-linking mass spectrometry; other.
Assay [30] has as its target Heterogeneous nuclear ribonucleoprotein A/B (UniProt Q99729). Description: other; cross-linking mass spectrometry; other.
Assay [31] concerns the target Heterogeneous nuclear ribonucleoprotein Q (UniProt O60506). Nature of the assay: other; cross-linking mass spectrometry; other.
In a further assay the target is Histone H1.2 (UniProt P16403). Description: other; cross-linking mass spectrometry; other.
Assay [32] has as its target Mediator of RNA polymerase II transcription subunit 17 (UniProt Q9NVC6). Nature of the assay: other; cross-linking mass spectrometry; other.
The target of assay [33] is Methyl-CpG-binding domain protein 2 (UniProt Q9UBB5). Nature of the assay: other; cross-linking mass spectrometry; other.
Assay [34] concerns the target Methylcrotonoyl-CoA carboxylase beta chain, mitochondrial (UniProt Q9HCC0). Description: other; cross-linking mass spectrometry; other.
In assay [35] the target is Probable ATP-dependent RNA helicase DDX23 (UniProt Q9BUQ8). Nature of the assay: other; cross-linking mass spectrometry; other.
Assay [36] concerns the target Protein lin-54 homolog (UniProt Q6MZP7). Description: other; cross-linking mass spectrometry; other.
The next assay concerns the target RNA-binding protein EWS (UniProt Q01844). Description: other; cross-linking mass spectrometry; other.
Assay [37] has as its target Scaffold attachment factor B1 (UniProt Q15424). Nature of the assay: other; cross-linking mass spectrometry; other.
Assay [38] addresses Serine/arginine-rich splicing factor 1 (UniProt Q07955). Description: other; cross-linking mass spectrometry; other.
For a further assay, the target named is Spindlin-1 (UniProt Q9Y657). Nature of the assay: other; cross-linking mass spectrometry; other.
The target of a further assay is THO complex subunit 7 (UniProt Q6I9Y2). Description: other; cross-linking mass spectrometry; other.
Assay [39] concerns the target Torsin-1A-interacting protein 1 (UniProt Q5JTV8). Nature of the assay: other; cross-linking mass spectrometry; other.
Assay [40] deals with Transcription initiation factor TFIID subunit 12 (UniProt Q16514). Description: other; cross-linking mass spectrometry; other.
In assay [41] the target is Trifunctional enzyme subunit beta, mitochondrial (UniProt P55084). Nature of the assay: other; co-fractionation; cross-linking mass spectrometry; other.

Sequence of Transcription initiation factor TFIID subunit 9B (Q9HBM6 whole entry): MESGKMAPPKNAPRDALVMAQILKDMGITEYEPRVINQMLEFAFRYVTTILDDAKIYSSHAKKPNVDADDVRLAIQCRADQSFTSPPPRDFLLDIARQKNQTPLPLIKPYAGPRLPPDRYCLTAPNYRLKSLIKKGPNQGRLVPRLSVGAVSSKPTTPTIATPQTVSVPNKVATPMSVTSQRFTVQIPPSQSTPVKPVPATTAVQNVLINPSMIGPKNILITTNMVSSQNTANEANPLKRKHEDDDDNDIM
Sequence of Transcription initiation factor TFIID subunit 10, Q12962 (Q12962 whole entry): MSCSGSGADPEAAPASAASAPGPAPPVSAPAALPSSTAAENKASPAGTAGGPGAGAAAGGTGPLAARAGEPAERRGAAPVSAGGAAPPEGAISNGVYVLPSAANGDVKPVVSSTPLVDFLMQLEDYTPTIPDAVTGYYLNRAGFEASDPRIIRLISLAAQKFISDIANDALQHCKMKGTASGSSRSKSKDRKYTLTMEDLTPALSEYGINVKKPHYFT
Sequence of Transcription initiation factor TFIID subunit 12 (Q16514 whole entry): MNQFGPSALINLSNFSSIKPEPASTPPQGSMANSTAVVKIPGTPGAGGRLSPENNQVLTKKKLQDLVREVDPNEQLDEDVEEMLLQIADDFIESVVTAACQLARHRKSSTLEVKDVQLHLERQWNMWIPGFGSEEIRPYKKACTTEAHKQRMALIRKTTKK
Sequence of Transcription initiation factor TFIID subunit 9 (Q16594 whole entry): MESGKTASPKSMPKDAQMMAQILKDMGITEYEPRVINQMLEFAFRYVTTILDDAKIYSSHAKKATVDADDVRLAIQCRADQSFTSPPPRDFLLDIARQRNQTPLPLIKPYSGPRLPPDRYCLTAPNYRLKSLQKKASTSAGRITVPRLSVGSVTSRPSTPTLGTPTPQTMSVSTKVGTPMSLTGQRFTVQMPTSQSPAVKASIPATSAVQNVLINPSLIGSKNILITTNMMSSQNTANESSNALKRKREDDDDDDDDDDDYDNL
Sequence of Sin3 histone deacetylase corepressor complex component SDS3 (Q9H7L9 whole entry, one chain of several): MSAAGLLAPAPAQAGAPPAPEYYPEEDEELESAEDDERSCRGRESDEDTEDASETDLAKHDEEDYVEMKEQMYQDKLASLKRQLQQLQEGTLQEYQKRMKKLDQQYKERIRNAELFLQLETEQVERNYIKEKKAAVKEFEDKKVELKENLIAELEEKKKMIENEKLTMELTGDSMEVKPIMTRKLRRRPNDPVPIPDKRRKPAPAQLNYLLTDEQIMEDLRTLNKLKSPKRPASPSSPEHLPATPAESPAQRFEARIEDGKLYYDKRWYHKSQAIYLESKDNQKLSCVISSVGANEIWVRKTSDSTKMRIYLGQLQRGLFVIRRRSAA
Sequence of Endoplasmic reticulum chaperone BiP, P11021 (P11021 whole entry): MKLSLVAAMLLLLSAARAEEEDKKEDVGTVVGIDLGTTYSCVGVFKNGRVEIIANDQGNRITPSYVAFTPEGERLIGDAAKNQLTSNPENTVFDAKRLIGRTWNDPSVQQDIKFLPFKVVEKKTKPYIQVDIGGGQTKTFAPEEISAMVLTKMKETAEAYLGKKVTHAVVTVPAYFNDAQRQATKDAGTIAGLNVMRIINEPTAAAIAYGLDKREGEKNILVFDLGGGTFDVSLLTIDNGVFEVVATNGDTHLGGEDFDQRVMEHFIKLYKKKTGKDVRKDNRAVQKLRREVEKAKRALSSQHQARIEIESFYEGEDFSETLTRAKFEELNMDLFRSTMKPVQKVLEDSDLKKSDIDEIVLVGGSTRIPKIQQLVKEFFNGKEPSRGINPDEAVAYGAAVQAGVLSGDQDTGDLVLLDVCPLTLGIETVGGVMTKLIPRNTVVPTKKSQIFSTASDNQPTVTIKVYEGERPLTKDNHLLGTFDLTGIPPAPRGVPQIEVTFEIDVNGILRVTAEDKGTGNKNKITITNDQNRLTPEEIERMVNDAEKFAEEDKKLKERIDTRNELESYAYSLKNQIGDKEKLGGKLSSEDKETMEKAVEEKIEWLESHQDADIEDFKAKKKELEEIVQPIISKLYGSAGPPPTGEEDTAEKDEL
Sequence of Protein lin-54 homolog (Q6MZP7 whole entry): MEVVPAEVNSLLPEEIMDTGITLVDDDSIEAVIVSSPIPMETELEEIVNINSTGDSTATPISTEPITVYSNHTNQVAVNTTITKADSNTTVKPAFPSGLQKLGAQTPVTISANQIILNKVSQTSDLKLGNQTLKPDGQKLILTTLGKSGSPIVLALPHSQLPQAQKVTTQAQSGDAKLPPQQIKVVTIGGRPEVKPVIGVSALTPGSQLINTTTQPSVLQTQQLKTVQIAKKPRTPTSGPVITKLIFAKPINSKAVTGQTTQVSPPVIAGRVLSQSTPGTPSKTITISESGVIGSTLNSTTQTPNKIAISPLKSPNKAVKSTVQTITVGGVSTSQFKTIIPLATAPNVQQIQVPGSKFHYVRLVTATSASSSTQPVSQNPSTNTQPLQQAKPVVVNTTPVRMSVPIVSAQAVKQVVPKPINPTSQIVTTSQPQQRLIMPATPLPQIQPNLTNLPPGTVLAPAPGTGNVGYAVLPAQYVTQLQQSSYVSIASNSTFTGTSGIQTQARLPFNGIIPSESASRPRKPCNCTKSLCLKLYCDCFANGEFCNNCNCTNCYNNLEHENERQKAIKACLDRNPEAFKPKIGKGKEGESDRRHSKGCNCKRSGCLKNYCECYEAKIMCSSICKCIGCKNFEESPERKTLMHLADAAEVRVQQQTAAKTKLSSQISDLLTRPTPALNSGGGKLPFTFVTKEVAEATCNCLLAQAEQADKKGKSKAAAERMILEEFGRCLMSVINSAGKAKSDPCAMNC
Sequence of THO complex subunit 1 (Q96FV9 whole entry, one chain of several): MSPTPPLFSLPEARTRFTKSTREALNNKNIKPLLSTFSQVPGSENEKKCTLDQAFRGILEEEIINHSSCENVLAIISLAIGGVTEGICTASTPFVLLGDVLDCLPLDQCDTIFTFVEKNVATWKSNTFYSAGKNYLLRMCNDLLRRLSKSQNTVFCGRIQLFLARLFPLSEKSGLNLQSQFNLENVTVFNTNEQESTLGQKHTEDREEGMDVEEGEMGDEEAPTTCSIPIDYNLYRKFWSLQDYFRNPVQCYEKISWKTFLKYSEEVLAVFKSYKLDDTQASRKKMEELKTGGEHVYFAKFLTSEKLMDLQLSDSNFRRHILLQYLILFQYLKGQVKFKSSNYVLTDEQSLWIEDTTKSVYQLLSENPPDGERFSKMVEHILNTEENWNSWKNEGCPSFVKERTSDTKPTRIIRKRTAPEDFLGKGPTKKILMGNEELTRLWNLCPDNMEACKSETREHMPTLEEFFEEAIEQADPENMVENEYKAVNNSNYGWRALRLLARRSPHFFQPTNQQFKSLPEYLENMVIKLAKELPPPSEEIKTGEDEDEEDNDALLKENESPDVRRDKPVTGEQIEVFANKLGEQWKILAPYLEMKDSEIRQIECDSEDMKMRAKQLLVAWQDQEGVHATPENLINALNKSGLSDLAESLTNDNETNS
Sequence of THO complex subunit 2 (Q8NI27 whole entry, one chain of several): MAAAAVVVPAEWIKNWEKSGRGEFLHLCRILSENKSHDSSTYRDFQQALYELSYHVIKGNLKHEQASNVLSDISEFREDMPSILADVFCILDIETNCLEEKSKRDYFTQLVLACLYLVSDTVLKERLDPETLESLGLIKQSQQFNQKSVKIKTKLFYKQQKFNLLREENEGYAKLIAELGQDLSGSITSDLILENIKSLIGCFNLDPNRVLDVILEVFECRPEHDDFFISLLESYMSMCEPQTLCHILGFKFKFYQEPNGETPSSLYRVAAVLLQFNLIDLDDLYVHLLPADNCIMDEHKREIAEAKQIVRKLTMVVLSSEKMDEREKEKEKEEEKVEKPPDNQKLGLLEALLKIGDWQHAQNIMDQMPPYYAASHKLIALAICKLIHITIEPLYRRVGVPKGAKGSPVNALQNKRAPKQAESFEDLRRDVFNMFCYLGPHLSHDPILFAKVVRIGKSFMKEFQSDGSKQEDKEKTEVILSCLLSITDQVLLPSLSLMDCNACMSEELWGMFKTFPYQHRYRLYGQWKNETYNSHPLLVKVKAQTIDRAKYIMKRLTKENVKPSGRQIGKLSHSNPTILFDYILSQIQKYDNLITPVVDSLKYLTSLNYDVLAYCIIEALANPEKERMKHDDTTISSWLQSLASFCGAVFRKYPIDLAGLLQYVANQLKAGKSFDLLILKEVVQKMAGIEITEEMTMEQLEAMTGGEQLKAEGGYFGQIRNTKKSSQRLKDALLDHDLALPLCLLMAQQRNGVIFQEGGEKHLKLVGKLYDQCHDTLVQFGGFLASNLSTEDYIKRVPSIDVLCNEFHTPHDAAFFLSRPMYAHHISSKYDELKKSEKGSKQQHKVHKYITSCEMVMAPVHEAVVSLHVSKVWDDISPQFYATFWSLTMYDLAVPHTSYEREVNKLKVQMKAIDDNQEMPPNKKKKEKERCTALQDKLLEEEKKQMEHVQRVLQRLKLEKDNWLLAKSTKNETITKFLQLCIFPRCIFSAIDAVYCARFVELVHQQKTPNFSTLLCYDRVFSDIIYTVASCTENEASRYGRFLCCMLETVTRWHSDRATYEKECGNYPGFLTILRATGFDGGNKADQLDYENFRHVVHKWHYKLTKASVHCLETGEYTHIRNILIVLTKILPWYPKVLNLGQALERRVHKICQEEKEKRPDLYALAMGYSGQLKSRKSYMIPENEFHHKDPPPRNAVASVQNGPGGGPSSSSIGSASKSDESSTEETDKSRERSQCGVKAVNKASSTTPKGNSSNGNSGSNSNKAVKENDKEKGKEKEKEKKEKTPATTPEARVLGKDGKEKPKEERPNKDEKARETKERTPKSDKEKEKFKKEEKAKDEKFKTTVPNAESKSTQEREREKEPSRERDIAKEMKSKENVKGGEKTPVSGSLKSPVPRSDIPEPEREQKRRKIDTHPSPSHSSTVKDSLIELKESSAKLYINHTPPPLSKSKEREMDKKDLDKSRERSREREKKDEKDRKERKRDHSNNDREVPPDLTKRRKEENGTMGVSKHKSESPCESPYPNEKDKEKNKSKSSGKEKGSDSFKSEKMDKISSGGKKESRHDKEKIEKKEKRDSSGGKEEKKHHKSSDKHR

“28S rRNA (cytosine(4447)-C(5))-methyltransferase, P46087”: the “listed as a hit” value in assay [1] and in assay [2] was “yes” throughout.
Regarding “Endoplasmic reticulum chaperone BiP, P11021”, the “listed as a hit” value in assay [3] and in [4] was “yes” throughout.
Take THO complex subunit 7, Q6I9Y2: the “listed as a hit” value with THO complex subunit 2 and with THO complex subunit 1 [5] was “yes” each time.
For the substance “Transcription initiation factor TFIID subunit 4, O00268”, the “listed as a hit” value in assay [6], in assay [7], in assay [8] and in [9] was “yes” throughout.
“Heterogeneous nuclear ribonucleoproteins C1/C2, P07910”: the “listed as a hit” value (in the assay with ELAV-like protein 1; in [10]) was “yes” each time.
Turning to RecQ-like DNA helicase BLM, P54132, the “listed as a hit” value in assay [11] and in [12] was “yes” throughout.
Turning to “Heterogeneous nuclear ribonucleoprotein A1, P09651”, the “listed as a hit” value in assay [13] was “yes”.
Same read-out and setting: to “Heterogeneous nuclear ribonucleoproteins A2/B1, P22626” belongs “yes”.
Turning to “Histone deacetylase complex subunit SAP30, O75446”, the “listed as a hit” value in assay [14] is listed as “yes”.
As to “RNA-binding protein with serine-rich domain 1, Q15287”, the “listed as a hit” value with Pinin is listed as “yes”.
“E3 ubiquitin-protein ligase RING1, Q06587”: the “listed as a hit” value in assay [15] was “yes”.
With Pre-mRNA-splicing factor SPF27, O75934, the “listed as a hit” value in assay [16] is recorded as “yes”.
On to DNA topoisomerase 3-alpha, Q13472, for which, in assay [12], the “listed as a hit” value was “yes”.
For Transcriptional adapter 3, O75528, in assay [17], the “listed as a hit” value is reported as “yes”.
“Breast cancer metastasis-suppressor 1-like protein, Q5PSV4”: the “listed as a hit” value in assay [18] is recorded as “yes”.
On the same count and under the same terms, the same measure for “Paired amphipathic helix protein Sin3a, Q96ST3”: “yes”.
Take Splicing factor 3B subunit 2, Q13435: in assay [19], the “listed as a hit” value is given as “yes”.
As to “Cyclic AMP-dependent transcription factor ATF-2, P15336”, the “listed as a hit” value in [20] is reported as “yes”.
“Transcription initiation factor TFIID subunit 10, Q12962”: the “listed as a hit” value in [9], in [21] and in assay [22] was “yes” each time.
“Transcription initiation factor TFIID subunit 12, Q16514”: the “listed as a hit” value in assay [22] and in assay [23] was “yes” in each case.
With “Histone deacetylase complex subunit SAP18, O00422”, the “listed as a hit” value in assay [24] is “yes”.
Regarding Protein lin-52 homolog, Q52LA3, the “listed as a hit” value with Protein lin-54 homolog [25] and with Protein lin-9 homolog was “yes” throughout.
Regarding THO complex subunit 2, Q8NI27, the “listed as a hit” value with THO complex subunit 1 [26] is given as “yes”.
Regarding “Metastasis-associated protein MTA2, O94776”, the “listed as a hit” value in assay [27], in assay [28] and in assay [29] was “yes” each time.
Regarding DNA topoisomerase 2-alpha, P11388, the “listed as a hit” value in the assay with DNA topoisomerase 2-beta was “yes”.
Take “Heterogeneous nuclear ribonucleoprotein U, Q00839”: the “listed as a hit” value in [30] is on record as “yes”.
As to “Heterogeneous nuclear ribonucleoprotein R, O43390”, the “listed as a hit” value in assay [31] was “yes”.
As to Histone H1.3, P16402, the “listed as a hit” value in the assay with Histone H1.2 is on record as “yes”.
As to “Mediator of RNA polymerase II transcription subunit 6, O75586”, the “listed as a hit” value in assay [32] is “yes”.
With “Transcriptional repressor p66-beta, Q8WXI9”, the “listed as a hit” value in [33] was “yes”.
For “Methylcrotonoyl-CoA carboxylase subunit alpha, mitochondrial, Q96RQ3”, the “listed as a hit” value in assay [34] was “yes”.
For “CD2 antigen cytoplasmic tail-binding protein 2, O95400”, the “listed as a hit” value in [35] was “yes”.
Turning to Protein lin-9 homolog, Q5TKA1, the “listed as a hit” value with Protein lin-54 homolog [36] is “yes”.
In the case of RNA-binding protein FUS, P35637, the “listed as a hit” value with RNA-binding protein EWS is “yes”.
Scaffold attachment factor B2, Q14151: the “listed as a hit” value in [37] is reported as “yes”.
As for “Serine/arginine-rich splicing factor 3, P84103”, in assay [38], the “listed as a hit” value is “yes”.
As to “Spindlin interactor and repressor of chromatin-binding protein, Q9BUA3”, the “listed as a hit” value with Spindlin-1 is “yes”.
As for THO complex subunit 5, Q13769, the “listed as a hit” value with THO complex subunit 2 and with THO complex subunit 7 was “yes” throughout.
In the case of Prelamin-A/C, P02545, the “listed as a hit” value in assay [39] was “yes”.
Take “Transcription initiation factor TFIID subunit 5, Q15542”: the “listed as a hit” value in [40] and in [8] was “yes” throughout.
Regarding “Transcription initiation factor TFIID subunit 6, P49848”, the “listed as a hit” value in assay [8] was “yes”.
Consider “ATP-dependent chromatin remodeler CHD4, Q14839”, for which, in [29], the “listed as a hit” value is on record as “yes”.
With “Trifunctional enzyme subunit alpha, mitochondrial, P40939”, the “listed as a hit” value in assay [41] is given as “yes”.
